High-throughput results from PubChem.
Rows were chosen to be rich in hits. Some 18% of all compounds tested hit in one or more screens of this group.
IL-1B inflam inh – inflammasome signaling inhibition, IL-1 beta readout; THP-1 LPS/ATP IL-1B secretion, AlphaLISA, 16 h; stronger effect = lower value; activity change, % at 57.5 µM; hit rate 4.7% among 360,000; AID 743279; in the data active = activity change below about -50%; inconclusive = mostly about -30% to -49%
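Secreted IL-1B measured by AlphaLISA bead assay after 16 h compound exposure of THP-1 cells; compounds (final up to 57.5 uM) added 1 h before LPS (250 ng/mL) and ATP (1.25 mM) stimulation; lower signal means less secretion.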
Gal4-VP16 FLuc – counter-screen for ROR gamma inhibitors: Gal4-VP16 reporter; Drosophila S2 Gal4-VP16 UAS-luciferase, luminescence, 20 h; Potency, µM (top dose mostly 53.6 µM), inactives show top-dose activity, negative = inhibition, hits mostly inhibitors; hit rate 3.5% among 310,000; AID 2546;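 note: Gal4-VP16 expression switched on by copper sulfate through the metallothionein promoter; potency is the fitted concentration of half-maximal effect; nearly all actives have a fitted effect of over 50% in size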
LDHA block – inhibitors of human lactate dehydrogenase A; P00338; purified LDHA, NADH/diaphorase-resazurin fluorescence; stronger effect = lower value; activity change, % (values are at about 110 or 230 µM); hit rate 0.15% among 480,000; AID 1347041; in the data active = activity change below about -30%; inconclusive = mostly about -25% to -30%;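 note: plate controls were DMSO wells for no effect and wells without enzyme for full effect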
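Resorufin fluorescence (ex540/em590), read at 0 and 20 min after diaphorase/resazurin addition, reports the NADH left after a 5 min room-temperature reaction of 2 nM human LDH5 with 0.06 mM NADH and 0.2 mM pyruvate.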
DT40 TDP1 CPT – DT40-hTDP1 cell growth loss with CPT; hit rate 12% among 420,000; chicken DT40 Tdp1-/-;hTDP1 cells + 20 nM CPT, ATP luminescence, 48 h; Potency, µM (doses to about 46.2 µM), for the others: top-dose activity change, negative = growth inhibition, most hits filed as inhibitors; note: potency is the fitted concentration of half-maximal effect; nearly all actives have a fitted effect of over 55% in size
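Cell growth measured by CellTiter-Glo luminescence after a minimum 48 h, 37 C compound exposure with 20 nM CPT in Tdp1-knockout DT40 cells stably expressing hTDP1, seeded 400/well; qHTS titration format.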
RORgamma inh – inhibitors of mouse ROR gamma transcriptional activity; P51450; Drosophila S2 Gal4-RORgamma UAS-luciferase reporter, 20 h; Potency, µM (doses to about 53.6 µM), inactives show at the top dose activity change, negative = inhibition, most hits filed as inhibitors; hit rate 5.4% among 310,000; AID 2551; note: potency is the fitted concentration of half-maximal effect; nearly all actives have a fitted effect of over 60% in size
Target sequence (P51450 whole entry, looked up, the tested form may be a part): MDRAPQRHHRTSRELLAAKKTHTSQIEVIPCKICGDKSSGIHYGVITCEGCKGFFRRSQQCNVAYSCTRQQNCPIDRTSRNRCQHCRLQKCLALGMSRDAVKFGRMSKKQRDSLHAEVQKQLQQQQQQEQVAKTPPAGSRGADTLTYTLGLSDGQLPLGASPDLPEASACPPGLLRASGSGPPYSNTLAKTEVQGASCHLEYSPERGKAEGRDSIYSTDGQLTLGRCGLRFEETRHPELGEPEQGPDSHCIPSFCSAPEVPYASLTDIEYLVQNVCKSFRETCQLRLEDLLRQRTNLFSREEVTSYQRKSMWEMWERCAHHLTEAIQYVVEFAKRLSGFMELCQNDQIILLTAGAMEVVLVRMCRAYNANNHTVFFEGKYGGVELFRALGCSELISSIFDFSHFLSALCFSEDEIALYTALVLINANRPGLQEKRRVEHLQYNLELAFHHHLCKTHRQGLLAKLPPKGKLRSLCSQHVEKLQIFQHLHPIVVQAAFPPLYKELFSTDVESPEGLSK
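A Gal4/UAS one-hybrid system in insect cells: metallothionein-promoter Gal4–ROR gamma fusion plus Photinus luciferase reporter. Copper sulfate 700 uM final, 20 hr ambient incubation, luminescent detection after 10 min with reagent.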
DT40 TDP1 no CPT – qHTS for Inhibitors of human tyrosyl-DNA phosphodiesterase 1 (TDP1): qHTS in cells in absence of CPT. DT40 Tdp1-/- hTDP1 cells, no CPT, ATP luminescence, 48 h. AID 686978, 2013. hit rate 15% among 420,000. Potency, µM (titrated, usually from 46.2 µM), inactives show top-dose activity change, negative = growth inhibition, usual class: inhibitors; note: potency is the fitted concentration of half-maximal effect; nearly all actives have a fitted effect of over 55% in size
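Readout: luminescence from CellTiter-Glo after 30 min in the dark at RT. Cells: DT40 Tdp1-/- with stable hTDP1, 400/well. Exposure: compounds alone, ≥48 hr, 37 °C.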
Numbers without * were called inactive; ! = not active in a repeat; [ ] = another dose, or the depositor's remark. Unless noted, calls come from the whole dose curve; as a rule, active = well fitted curve in the direction sought with a large enough effect; inconclusive = small, poorly fitted or top-dose-only effect, or another doubt; inactive = no such curve, though single readings can be large; an effect the other way counts as inactive or inconclusive. Unless noted, % is set by controls: 0 for no effect and ±100 for the full control effect.

For CCN(CC(=O)NC(c1ccccc1)c1ccccc1)Cc1nc2ccccc2c(=O)[nH]1 the results were IL-1B inflam inh -10, Gal4-VP16 FLuc 11µM*, LDHA block -2, DT40 TDP1 CPT inconclusive, RORgamma inh 2.5µM* and DT40 TDP1 no CPT inconclusive.
`O=C(c1ccccc1O)N(Cc1ccco1)Cc1ccco1` gave LDHA block 9.
Screening COCCNC(=S)N/N=C(/C)c1cc(OC)c(OC)c(OC)c1 returned LDHA block 0.
For Cc1cc(Cl)ccc1OCc1nnc(SCc2ccc(Cl)c(Cl)c2)n1C the results were LDHA block 3.
COc1ccc(-c2ccc(CN3C(C(C)C)C(=O)N(Cc4cn(Cc5ccco5)nn4)CCS3(=O)=O)cc2)cc1 (configuration not stated) was read as IL-1B inflam inh 0, LDHA block 1, DT40 TDP1 CPT inconclusive and DT40 TDP1 no CPT 21µM*.
For COc1ccc(CCNc2ccc(S(=O)(=O)N3CCCC3)cc2[N+](=O)[O-])cc1 the results were IL-1B inflam inh -22, Gal4-VP16 FLuc -4%, LDHA block -12, DT40 TDP1 CPT 15µM*, RORgamma inh -20%[10 µM] and DT40 TDP1 no CPT inconclusive.
CCC(=NCCc1c(C)[nH]c2ccc(C)cc12)C1=C(O)CC(c2ccccc2)CC1=O (configuration not stated) was read as IL-1B inflam inh 2, Gal4-VP16 FLuc -10%, LDHA block -4, DT40 TDP1 CPT 0.58µM*, RORgamma inh 16% and DT40 TDP1 no CPT 0.82µM*.
`CC(/C=C/c1ccccc1)=N\NC(=O)CCc1ccccc1` gave IL-1B inflam inh 0, Gal4-VP16 FLuc -9%, LDHA block -11, DT40 TDP1 CPT -14%, RORgamma inh -44% and DT40 TDP1 no CPT -2%.
`CN(Cc1ccc(-c2ccc(Cl)cc2)o1)C(=O)CSc1nnc(C2CC2)n1C` gave LDHA block -12.
`COc1cccc(/C=C2\Oc3cc(OS(=O)(=O)c4ccccc4)ccc3C2=O)c1OC` gave LDHA block -2.
For CC(NC(=O)CNC(=S)N(Cc1cccs1)C1CCCC1)c1ccccc1 (configuration not stated) the results were IL-1B inflam inh -24, Gal4-VP16 FLuc inconclusive, LDHA block 0, DT40 TDP1 CPT inconclusive, RORgamma inh inconclusive and DT40 TDP1 no CPT 16µM*.
`Cc1c(CC(=O)Nc2ccc(Cn3cncn3)cc2)c(=O)oc2cc(O)ccc12` gave LDHA block -1.
For CCOC(=O)N1CCN(C(=O)c2ccc3c(c2)N(Cc2ccc(F)cc2)CCS3)CC1 the results were IL-1B inflam inh 21, Gal4-VP16 FLuc -20%, LDHA block -5, DT40 TDP1 CPT 8.2µM*, RORgamma inh 37% and DT40 TDP1 no CPT 9.2µM*.
`CCOc1ccccc1NC(=O)CN(c1ccc(OC)cc1)S(=O)(=O)c1c(C)noc1C` gave IL-1B inflam inh 41, Gal4-VP16 FLuc -6%, LDHA block -1, DT40 TDP1 CPT 2.9µM*, RORgamma inh -11% and DT40 TDP1 no CPT 3.3µM*.
`Cc1ccsc1/C=C1\Oc2cc(OS(C)(=O)=O)ccc2C1=O` gave LDHA block 3.
`Cc1ccc(Cl)cc1Nc1nc(-c2sc(NC(=O)c3cccc(Cl)c3)nc2C)cs1` gave Gal4-VP16 FLuc -10% and RORgamma inh inconclusive.
Screening Cc1ccccc1NC(=O)Cn1c(=O)n(Cc2ccc3c(c2)OCO3)c(=O)c2ccccc21 returned LDHA block -3, DT40 TDP1 CPT -24% and DT40 TDP1 no CPT 16µM*.
`Cc1ccccc1CN1CCC(CNC(=O)Nc2cn(CC(C)C)c(=O)c3ccccc23)CC1` gave LDHA block -24.
C[C@]1(O)CC(=O)C=C[C@H]1Nc1ccccc1 was read as IL-1B inflam inh -104*, LDHA block 5, DT40 TDP1 CPT inconclusive and DT40 TDP1 no CPT 18µM*.
CCC(NC(=O)CN(C)Cc1ccc(C)o1)c1ccc(C)cc1 (configuration not stated) was read as LDHA block 7.
COc1ccc2c(c1)-c1nc(NC(=O)c3cc(OC)c(OC)c(OC)c3)sc1CC2 was read as LDHA block 10, DT40 TDP1 CPT inconclusive and DT40 TDP1 no CPT 18µM*.
CC(C)N(Cc1nc(-c2ccccc2)no1)C(=O)COc1ccccc1 was read as IL-1B inflam inh 1, Gal4-VP16 FLuc inconclusive, LDHA block -1, DT40 TDP1 CPT inconclusive, RORgamma inh inconclusive and DT40 TDP1 no CPT inconclusive.
CCOc1ccc(-n2c(SCC(=O)Nc3ccccc3CC)nc3n[nH]c(C)c3c2=N)cc1 was read as Gal4-VP16 FLuc 1% and RORgamma inh 1%.
`O=c1cc(-c2ccc(F)cc2F)[nH]c2ccccc12` gave Gal4-VP16 FLuc -2%[96.6 µM] and RORgamma inh 8.9µM*!.
`Cn1cc(/C=C(\C#N)C(=O)Nc2cccc([N+](=O)[O-])c2)c2ccccc21` gave IL-1B inflam inh -26, Gal4-VP16 FLuc 10%, LDHA block -6, DT40 TDP1 CPT 13µM*, RORgamma inh -8% and DT40 TDP1 no CPT 8.2µM*.
O=S1OCCSc2sc(=S)sc2SCCO1 was read as LDHA block -1.
Screening Cc1ccc(N)c(OCC(F)(F)F)c1 returned LDHA block 6.
For COc1ccc(Br)cc1CN(C)C(=O)CNC(=O)c1ccc2ccccc2c1 the results were IL-1B inflam inh -75*, Gal4-VP16 FLuc -3%, LDHA block -6, DT40 TDP1 CPT -23%, RORgamma inh 11% and DT40 TDP1 no CPT inconclusive.
